Results on five compounds are retold here after PubChem BioAssay (EPA / NIEHS).

Calls of active or inactive are those of the source. Rule for the calls: active = hit-call score of the fitted dose curve at least 0.9, where 1 is the maximum; inactive = score below 0.9.

Experiment [1] is described as follows: ATG_GRE_CIS: Attagene CIS-FACTORIAL HepG2 Assay for human Glucocorticoid Response Elements (GRE) (AID 2282947). The conditions noted are these: HepG2 GRE cis-reporter, Attagene multiplex mRNA; actives raise or lower the signal. The gist of the method:
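Transiently transfected HepG2 cells carrying GRE cis-reporter units (endogenous TF activity) dosed 24 h; reporter mRNA quantified by RT-PCR, 6-FAM labelling, HpaI digestion and capillary electrophoresis. Bidirectional fit versus DMSO baseline.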

Experiment [2] can be described thus: ATG_ISRE_CIS: Attagene CIS-FACTORIAL HepG2 Assay for human Interferon Regulatory Factor 1 (IRF1) binding to an Interferon-Stimulated Response Element (ISRE) (AID 2282948). To be noted: HepG2 ISRE cis-reporter (Attagene), mRNA transcription readout; actives raise or lower the signal. The gist of the method:
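HepG2 cells transiently transfected with multiplexed cis-promoter reporter units; after 24 h compound exposure, reporter mRNA quantified by RT-PCR, FAM labelling, HpaI digestion and capillary electrophoresis. Bidirectional fit versus DMSO baseline.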

Experiment [3] in a line: ATG_M_32_CIS: Attagene CIS-FACTORIAL HepG2 Assay for M32 Transcription Factor (Internal Marker) (AID 2282949).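 Note: background control marker of the multiplexed CIS panel rather than a real target.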 To be noted: HepG2 Attagene cis-factorial M32 reporter, mRNA; actives raise or lower the signal. The gist of the method:
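Fluorescent capillary electrophoresis peaks of HpaI-digested, FAM-labelled RT-PCR reporter products give the signal. Source: transiently transfected human liver HepG2 cells, 24 h after chemical dosing; bidirectional fitting against DMSO.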

Experiment [4] is described as follows: ATG_M_06_CIS: Attagene CIS-FACTORIAL HepG2 Assay for M06 Transcription Factor (Internal Marker) (AID 2282950). To be noted: HepG2 Attagene CIS-FACTORIAL M06 internal marker reporter; actives raise or lower the signal. Summed up:
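Cells (HepG2, transiently carrying cis-driven reporter units) receive chemical for 24 h before RNA isolation. Reporter cDNA is PCR-amplified, FAM-labelled by primer extension, HpaI-digested and sized on a capillary analyser.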

Experiment [5] concerns the target Hypoxia-inducible factor 1-alpha (Homo sapiens) (UniProt Q16665). Put plainly: ATG_HIF1a_CIS: Attagene CIS-FACTORIAL HepG2 Assay for human Hypoxia Inducible Factor 1 (HIF1A) (AID 2282951). The conditions noted are these: HepG2 Attagene cis-factorial HIF1a reporter transcription; actives raise or lower the signal. Summed up: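 Transient MRTU transfection of human HepG2 liver cells, 24 h compound treatment, then total RNA isolation, oligo(dT) reverse transcription, PCR amplification, fluorescent labelling and capillary electrophoresis of reporter fragments. Gain or loss relative to DMSO.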

The target of experiment [6] is Hepatocyte nuclear factor 6 (Homo sapiens) (UniProt Q9UBC0). Put plainly: ATG_HNF6_CIS: Attagene CIS-FACTORIAL HepG2 Assay for human Hepatocyte Nuclear Factor 6 (HNF6) (AID 2282952). The conditions noted are these: HepG2 Attagene cis-factorial HNF6 reporter transcription; actives raise or lower the signal. The gist of the method: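 Transiently transfected HepG2 cells expressing cis-regulated reporter transcription units were exposed to chemical for 24 h in a 24-well format. Reporter transcript abundance was determined by fluorescence capillary electrophoresis.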

Experiment [7] is described as follows: ATG_MRE_CIS: Attagene CIS-FACTORIAL HepG2 Assay for human Metal Responsive Element (MRE) (AID 2282954). The conditions noted are these: HepG2 MRE cis-reporter transcription, Attagene multiplex; actives raise or lower the signal. Summed up:
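HepG2 cells transiently transfected with cis-element-driven reporter units; mRNA measured 24 h after dosing. Reporter transcripts quantified by RT-PCR, FAM labelling, HpaI digestion and capillary electrophoresis; bidirectional fit versus DMSO.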

Experiment [8] addresses Paired box protein Pax-6 (Homo sapiens) (UniProt P26367). In words: ATG_Pax6_CIS: Attagene CIS-FACTORIAL HepG2 Assay for human Paired Box 6 (PAX6) (AID 2282956). To be noted: HepG2 CIS-FACTORIAL PAX6 reporter transcription, RNA readout; actives raise or lower the signal. Summed up:
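HepG2 cells transiently transfected with multiplexed cis-promoter reporter units (endogenous TF activity) were dosed for 24 h. Reporter mRNA was quantified by RT-PCR, 6-FAM labeling, HpaI digestion and capillary electrophoresis; bidirectional fitting versus DMSO baseline.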

Experiment [9] in a line: ATG_PXRE_CIS: Attagene CIS-FACTORIAL HepG2 Assay for human Pregnane X Receptor Element (PXRE) (AID 2282957). The conditions noted are these: HepG2 Attagene CIS-FACTORIAL PXRE reporter, mRNA; actives raise or lower the signal. The gist of the method: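 Cis-element reporter mRNA in human hepatoma HepG2 cells is measured 24 h post-dosing by RT-PCR, primer-extension labeling and capillary electrophoresis; gain or loss of signal is fitted relative to DMSO.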

Experiment [10] in a line: ATG_PPRE_CIS: Attagene CIS-FACTORIAL HepG2 Assay for human Peroxisome Proliferator-activated Response Element (PPRE) (AID 2282958). To be noted: HepG2 PPRE cis-element reporter, Attagene transcription factor profiling; actives raise or lower the signal. The gist of the method:
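HepG2, transient MRTU transfection (cis promoter elements, endogenous TFs). 24 h dosing. RNA → oligo(dT) RT → PCR → 6-FAM primer extension → HpaI digest → CE. Bidirectional fit vs DMSO.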

The nature of experiment [11]: ATG_RORE_CIS: Attagene CIS-FACTORIAL HepG2 Assay for human RAR-related Orphan Receptor Element (RORE) (AID 2282959). The conditions noted are these: HepG2 Attagene cis-factorial RORE reporter, mRNA; actives raise or lower the signal. The gist of the method:
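Transient MRTU transfection of human HepG2 liver cells (FuGene 6); 24 h compound exposure; TriZol RNA, oligo(dT) RT, PCR, FAM labeling, HpaI cut, CE fragment analysis. DMSO = negative control/baseline.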

Experiment [12] can be described thus: ATG_SREBP_CIS: Attagene CIS-FACTORIAL HepG2 Assay for human Sterol Regulatory Element Binding (SREBP) (AID 2282962). The conditions noted are these: HepG2 Attagene cis-factorial SREBP reporter, mRNA; actives raise or lower the signal. The gist of the method: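 HepG2 cells transiently transfected with multiplexed cis-element reporter units report endogenous transcription factor activity. After 24 h of chemical exposure, reporter mRNA was quantified by RT-PCR, 6-FAM labelling, HpaI digestion and capillary electrophoresis; bidirectional fits used DMSO as baseline.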

Experiment [13] has as its target Signal transducer and activator of transcription 3 (Homo sapiens) (UniProt P40763). In words: ATG_STAT3_CIS: Attagene CIS-FACTORIAL HepG2 Assay for human Signal Transducer and Activator of Transcription 3 (STAT3) (AID 2282963). The conditions noted are these: HepG2, Attagene cis-factorial STAT3 reporter transcription; actives raise or lower the signal. The gist of the method:
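HepG2 cells transiently transfected with multiple cis-element-driven reporter units report endogenous transcription factor activity. After 24 h compound exposure, reporter mRNA is measured by RT-PCR, 6-FAM labelling, HpaI digestion and capillary electrophoresis. Fitted bidirectionally versus DMSO.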

A short description of experiment [14]: ATG_TCF_b_cat_CIS: Attagene CIS-FACTORIAL HepG2 Assay for human T-Cell-Factor with beta-catenin (TCF/b-cat) (AID 2282965). The conditions noted are these: HepG2 TCF/beta-catenin cis-reporter transcription, actives raise or lower the signal. Summed up:
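HepG2, transient MRTU transfection, cis-element-driven reporters (endogenous TFs). 24 h compound exposure. Readout: reporter mRNA by RT-PCR + 6-FAM primer extension, HpaI digest, capillary electrophoresis. Gain/loss fit vs DMSO baseline.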

The target of experiment [15] is Heat shock factor protein 1 (Homo sapiens) (UniProt Q00613). In words: ATG_HSE_CIS: Attagene CIS-FACTORIAL HepG2 Assay for human Heat Shock Transcription Factor 1 (HSE) (AID 2282953). To be noted: HepG2 HSE cis-reporter, Attagene RNA transcription; actives raise or lower the signal. The gist of the method: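 Liver-derived HepG2 cells carry transiently introduced multiple reporter units governed by cis promoters. Reporter RNA measured 24 h post-dose through reverse transcription, PCR amplification, fluorescent labelling and capillary electrophoresis, normalised to DMSO.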

Experiment [16] is described as follows: ATG_Sox_CIS: Attagene CIS-FACTORIAL HepG2 Assay for human SRY-box transcription factor (SOX) (AID 2282960). The conditions noted are these: HepG2 Attagene cis-factorial SOX reporter, mRNA; actives raise or lower the signal. The gist of the method: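 Endogenous factor activity in human liver HepG2 cells carrying transfected cis-regulated reporter units. RNA taken 24 h post-dose, reverse-transcribed, PCR-amplified and sized by capillary electrophoresis. Gain or loss of signal fitted relative to DMSO.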

The target in experiment [17] is Transcription factor Sp1 (Homo sapiens) (UniProt P08047). In words: ATG_Sp1_CIS: Attagene CIS-FACTORIAL HepG2 Assay for human Specificity Protein 1 (Sp1) (AID 2282961). The conditions noted are these: HepG2 Sp1 cis-reporter transcription, actives raise or lower the signal. The gist of the method:
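Transient MRTU-transfected HepG2, 24 h compound exposure. Total RNA → oligo(dT) RT → PCR of reporter → 6-FAM primer extension → HpaI digest → CE. Endpoint fitted both directions vs DMSO.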

The nature of experiment [18]: ATG_TA_CIS: Attagene CIS-FACTORIAL HepG2 Assay for human TA Basal Promoter (AID 2282964). To be noted: HepG2 Attagene CIS-factorial TA basal promoter reporter; actives raise or lower the signal. The gist of the method: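 Background internal-marker endpoint from a 52-component HepG2 cis-reporter panel. Cells treated 24 h; reporter transcripts quantified via RT-PCR and CE fluorescence against DMSO baseline.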

A short description of experiment [19]: ATG_PBREM_CIS: Attagene CIS-FACTORIAL HepG2 Assay for human Phenobarbital-responsive Enhancer Module (PBREM) (AID 2282955). To be noted: HepG2 PBREM cis-reporter, Attagene multiplexed transcription; actives raise or lower the signal. Summed up:
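Endogenous transcription factors in human liver HepG2 cells drive a PBREM cis-element reporter, whose transcript level after 24 h treatment is quantified by RT-PCR with capillary electrophoresis; activity fitted in both directions against DMSO.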

Chain of Heat shock factor protein 1 (Homo sapiens) (Q00613 whole entry, looked up): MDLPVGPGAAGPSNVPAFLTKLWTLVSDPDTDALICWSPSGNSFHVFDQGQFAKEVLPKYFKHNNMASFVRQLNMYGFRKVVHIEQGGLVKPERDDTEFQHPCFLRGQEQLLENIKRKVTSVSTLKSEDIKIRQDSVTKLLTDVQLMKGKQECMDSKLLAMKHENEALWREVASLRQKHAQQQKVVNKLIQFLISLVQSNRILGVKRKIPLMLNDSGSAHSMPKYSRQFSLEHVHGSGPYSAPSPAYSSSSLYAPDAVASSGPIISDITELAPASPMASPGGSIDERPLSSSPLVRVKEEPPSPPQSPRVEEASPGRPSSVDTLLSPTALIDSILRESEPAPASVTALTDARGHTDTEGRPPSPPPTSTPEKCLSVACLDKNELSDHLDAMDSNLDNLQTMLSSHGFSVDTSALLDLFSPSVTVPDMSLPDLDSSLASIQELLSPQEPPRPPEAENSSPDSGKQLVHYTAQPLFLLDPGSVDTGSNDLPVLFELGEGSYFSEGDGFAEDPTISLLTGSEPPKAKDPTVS
Chain of Paired box protein Pax-6 (Homo sapiens) (P26367 whole entry, looked up): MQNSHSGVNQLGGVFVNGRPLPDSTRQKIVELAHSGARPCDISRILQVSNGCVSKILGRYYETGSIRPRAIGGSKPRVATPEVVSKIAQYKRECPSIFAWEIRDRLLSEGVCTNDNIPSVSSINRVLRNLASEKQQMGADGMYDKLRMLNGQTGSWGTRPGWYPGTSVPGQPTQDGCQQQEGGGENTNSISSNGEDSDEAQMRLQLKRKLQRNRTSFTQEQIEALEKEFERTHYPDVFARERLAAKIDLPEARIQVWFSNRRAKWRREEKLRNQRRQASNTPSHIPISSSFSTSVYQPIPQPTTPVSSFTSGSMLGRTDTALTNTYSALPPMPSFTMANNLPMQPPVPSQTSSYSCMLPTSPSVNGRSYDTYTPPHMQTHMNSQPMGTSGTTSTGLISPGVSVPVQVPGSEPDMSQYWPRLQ
Chain of Signal transducer and activator of transcription 3 (Homo sapiens) (P40763 whole entry, looked up): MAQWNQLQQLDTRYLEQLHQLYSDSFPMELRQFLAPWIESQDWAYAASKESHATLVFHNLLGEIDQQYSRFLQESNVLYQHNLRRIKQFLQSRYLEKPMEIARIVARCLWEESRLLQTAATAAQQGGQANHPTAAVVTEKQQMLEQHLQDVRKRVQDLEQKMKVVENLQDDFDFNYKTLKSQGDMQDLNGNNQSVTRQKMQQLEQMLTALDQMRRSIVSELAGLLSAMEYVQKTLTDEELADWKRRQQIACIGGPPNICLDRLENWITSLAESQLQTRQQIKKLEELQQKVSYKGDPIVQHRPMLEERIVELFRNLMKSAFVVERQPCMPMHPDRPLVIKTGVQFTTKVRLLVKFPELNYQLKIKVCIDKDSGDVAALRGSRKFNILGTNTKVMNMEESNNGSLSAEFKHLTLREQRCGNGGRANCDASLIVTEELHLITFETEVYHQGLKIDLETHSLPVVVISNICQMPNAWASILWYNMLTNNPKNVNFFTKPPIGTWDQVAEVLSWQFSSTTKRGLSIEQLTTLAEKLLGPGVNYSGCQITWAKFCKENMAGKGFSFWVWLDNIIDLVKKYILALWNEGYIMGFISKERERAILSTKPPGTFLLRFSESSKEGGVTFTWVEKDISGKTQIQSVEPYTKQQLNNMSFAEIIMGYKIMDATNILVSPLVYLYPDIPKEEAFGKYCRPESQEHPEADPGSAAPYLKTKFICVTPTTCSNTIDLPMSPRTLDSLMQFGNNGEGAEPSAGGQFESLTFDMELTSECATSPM
Chain of Hepatocyte nuclear factor 6 (Homo sapiens) (Q9UBC0 whole entry, looked up): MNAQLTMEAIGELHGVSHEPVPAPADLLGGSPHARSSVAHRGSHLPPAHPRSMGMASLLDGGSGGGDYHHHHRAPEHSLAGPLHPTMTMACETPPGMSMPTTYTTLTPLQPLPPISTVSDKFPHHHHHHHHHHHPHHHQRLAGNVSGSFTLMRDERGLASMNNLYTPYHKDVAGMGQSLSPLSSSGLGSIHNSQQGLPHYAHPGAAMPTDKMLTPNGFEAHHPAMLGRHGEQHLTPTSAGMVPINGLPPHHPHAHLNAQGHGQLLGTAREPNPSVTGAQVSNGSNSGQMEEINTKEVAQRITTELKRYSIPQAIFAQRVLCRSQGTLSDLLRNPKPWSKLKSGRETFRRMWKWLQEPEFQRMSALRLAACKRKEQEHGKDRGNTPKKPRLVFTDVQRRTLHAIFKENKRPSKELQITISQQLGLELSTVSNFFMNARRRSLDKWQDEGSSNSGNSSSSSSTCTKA
Chain of Transcription factor Sp1 (Homo sapiens) (P08047 whole entry, looked up): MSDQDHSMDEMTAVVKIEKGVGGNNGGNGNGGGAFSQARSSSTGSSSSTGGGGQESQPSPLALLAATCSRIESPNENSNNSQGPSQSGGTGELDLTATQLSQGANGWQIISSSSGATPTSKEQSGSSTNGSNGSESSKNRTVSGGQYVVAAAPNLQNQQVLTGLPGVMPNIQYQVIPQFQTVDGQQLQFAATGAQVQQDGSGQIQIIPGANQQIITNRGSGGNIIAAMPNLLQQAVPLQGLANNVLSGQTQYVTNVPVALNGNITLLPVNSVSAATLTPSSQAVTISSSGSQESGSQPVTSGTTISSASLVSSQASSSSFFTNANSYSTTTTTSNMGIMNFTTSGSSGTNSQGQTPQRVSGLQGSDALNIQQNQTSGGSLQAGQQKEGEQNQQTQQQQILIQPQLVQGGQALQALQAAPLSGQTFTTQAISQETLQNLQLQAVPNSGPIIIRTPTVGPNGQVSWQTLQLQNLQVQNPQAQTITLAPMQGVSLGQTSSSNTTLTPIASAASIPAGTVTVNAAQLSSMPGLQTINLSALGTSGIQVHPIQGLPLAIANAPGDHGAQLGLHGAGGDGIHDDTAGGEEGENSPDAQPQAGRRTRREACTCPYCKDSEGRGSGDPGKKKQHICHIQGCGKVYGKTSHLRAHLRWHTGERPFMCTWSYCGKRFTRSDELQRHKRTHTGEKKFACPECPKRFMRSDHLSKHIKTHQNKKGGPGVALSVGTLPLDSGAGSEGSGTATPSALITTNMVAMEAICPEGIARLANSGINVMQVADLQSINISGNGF
Chain of Hypoxia-inducible factor 1-alpha (Homo sapiens) (Q16665 whole entry, looked up, the tested form may be a part): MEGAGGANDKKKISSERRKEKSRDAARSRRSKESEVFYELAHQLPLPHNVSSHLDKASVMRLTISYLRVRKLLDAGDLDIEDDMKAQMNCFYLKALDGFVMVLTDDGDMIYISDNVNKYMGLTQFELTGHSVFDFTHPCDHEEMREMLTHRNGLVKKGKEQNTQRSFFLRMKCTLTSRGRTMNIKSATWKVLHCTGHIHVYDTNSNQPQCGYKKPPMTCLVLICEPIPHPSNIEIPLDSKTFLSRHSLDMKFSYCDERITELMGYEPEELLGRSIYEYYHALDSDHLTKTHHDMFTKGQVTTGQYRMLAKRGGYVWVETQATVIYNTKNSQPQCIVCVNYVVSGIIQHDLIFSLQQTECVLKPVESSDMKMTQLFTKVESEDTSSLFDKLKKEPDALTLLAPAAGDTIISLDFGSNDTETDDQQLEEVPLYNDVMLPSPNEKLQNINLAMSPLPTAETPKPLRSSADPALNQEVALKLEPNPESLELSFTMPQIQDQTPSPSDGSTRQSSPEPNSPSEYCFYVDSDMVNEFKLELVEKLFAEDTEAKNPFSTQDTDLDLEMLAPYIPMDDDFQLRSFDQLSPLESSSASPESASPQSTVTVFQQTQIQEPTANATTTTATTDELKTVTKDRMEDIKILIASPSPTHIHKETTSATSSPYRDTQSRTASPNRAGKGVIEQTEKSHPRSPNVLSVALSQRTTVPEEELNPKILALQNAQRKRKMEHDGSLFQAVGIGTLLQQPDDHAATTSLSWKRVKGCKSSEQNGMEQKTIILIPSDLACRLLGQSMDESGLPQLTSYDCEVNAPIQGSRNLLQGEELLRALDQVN

For the compound `COCCOCCOCCOCCOC`, the compound was classed as inactive in experiment [1], in experiment [2], in experiment [3], in experiment [4], in experiment [5] and in experiment [6]. Further, the call in experiment [7], in experiment [8], in [9], in experiment [10], in experiment [11] and in experiment [12] was inactive. Further, the compound was called inactive in experiment [13] and in [14].

Consider `N=c1ccn2c(n1)O[C@H]1[C@H](O)[C@@H](CO)O[C@H]12`, for which the compound was called inactive in experiment [1], in [2], in experiment [3], in [4], in experiment [5] and in [15]. Moreover, the result in [7], in [8], in experiment [9], in experiment [11], in experiment [16] and in [17] was inactive. The outcome in experiment [12], in [13], in [18] and in [14] was inactive.

As a reminder, the AC50 is the midpoint of the concentration-response curve, whichever way the signal moves. For the compound `CCCCC/C=C\CCC=O`, the result in [1], in experiment [2], in experiment [3], in experiment [4], in experiment [5] and in experiment [15] was inactive. For the same compound, the call in experiment [7], in [19], in [8], in experiment [10], in experiment [11] and in experiment [17] was inactive. In addition, the result in [12], in experiment [13], in experiment [18] and in [14] was inactive. Further, in [9], the AC50 was 27.8 µM (active).

For `CC(C)c1ccc2cc(C(C)C)ccc2c1`, the result in [1], in [3], in [4], in experiment [5], in experiment [6] and in experiment [15] was inactive. For the same compound, the call in experiment [7], in [8], in [9], in [11], in [17] and in experiment [12] was inactive. For the same compound, the outcome in experiment [18] and in [14] was inactive. Also, the AC50 in [16] is 59.9 µM (active).

In the case of `C=C[Si](C)(C)O[Si](C)(C)C=C`, the result in [1], in [2], in [3], in experiment [4], in experiment [6] and in [15] was inactive. The result in [7], in experiment [8], in experiment [11], in [17], in experiment [12] and in [18] was inactive. Moreover, the call in experiment [14] was inactive. In addition, in experiment [9], the AC50 was 27.9 µM (active).
